From PubChem BioAssay AID1745846 (National Center for Advancing Translational Sciences (NCATS), 2022)
Out of some 1,400 compounds screened, about 30 (2%) were called active. A call without a number means that no potency is given here. Another 15% or so got no clear call; they are omitted. Calls follow the shape of the dose curve; as a rule, active = well fitted inhibition curve with a large enough effect; inconclusive = small, poorly fitted or top-dose-only effect; inactive = flat fitted curve, though single readings scatter. Many of the other results were omitted from the sample, so actives are more common in it than they were.

assay: Firefly Luciferase Counterscreen for Inhibitors of ATXN expression; conditions: luminescence; series mostly up to 57.5 µM
From the text: University of Utah School of Medicine, Salt Lake City, Utah
Spinocerebellar ataxia type 2 (SCA2) is a multisystem neurodegenerative disease caused by a dominantly acting mutation leading to expansion of a polyQ domain in the ataxin-2 protein (ATXN2). SCA2 patients develop progressive ataxia and later lose function in other neuronal systems. Prominent parkinsonian signs develop in some patients. Like many neurodegenerative disorders, no symptomatic or disease-modifying treatments are known.
The primary objective of the proposed research is to identify compounds inhibiting ATXN2 expression and to test them for efficacy in SCA2 mouse models. We have developed a cell-based assay paired with an in vivo mouse model using identical luciferase expression constructs. This approach takes advantage of an ATXN2-luciferase transgene, with the luciferase gene flanked by the upstream and downstream portions of the ATXN2 gene. Here we describe a 5-7 dose quantitative high thoroughput screen (qHTS) for compounds lowering ATXN2 expression. We screened the NIH Molecular Libraries Small Molecule Repository (MLSMR) and NCGC's mechanistically annotated (MIPE) and drug repurposing (NPC) collections of compounds for lowering expression of an ATXN2-luciferase reporter in HEK-293 cells. The assay is a multiplexed cell viability assay to ensure target reduction in the absence of cytotoxicity. Secondary qHTS assays included a CMV-luciferase reporter expressed in HEK-293 cells as well as a biochemical assay using recombinant luciferase to detect inhibitors of the reporter enzyme. Compounds that inhibit ATXN2 expression but is not cytotoxic were selected for confirmatory and secondary screens.
PROTOCOL TABLE (as described by Inglese J, Shamu CE and Guy RK. 2007)
SEQUENCE No. (e.g., 1, 2, 3, etc.); […] (e.g., Cells, Incubation, Reagent, etc.); VALUE; DESCRIPTION.
2; Compounds; 23 nL; Kalypsis pintool (Wako USA) equipped with a 1536-well pin head.
3; Enzyme; 1 uL; recombinant firefly luciferase (prepared in 50 mM Tris HCl pH7.5, 10 mM MgCl2, 0.05% BSA, 0.01% Tween20) at final concentration of 10 nM. Wells containing buffer only were used as control (set as 100% inhibition when normalizing data).
4; Incubation; 10 min; room temperature.
5; Detection; Luminescence; Viewlux plate reader (PerkinElmer).
NOTES (numbers refer to Sequence numbers above)
1. Luciferase substrate is added to 1536 well, Greiner white assay plate. Evaporation was prevented by covering assay plates with metal lids containing holes to allow gas diffusion.
2. Compounds were added in a dose response manner with the final concentrations of 57, 11.4, 2.28, 0.46, 0.091, 0.018, 0.0037 uM. Vehicle-only plates, with DMSO being pin-transferred to columns 5-48, were inserted uniformly at the beginning and the end of each library to monitor and record any shifts in assay performance.
3. Recombinant firefly luciferase (10 nM final concentration) is added to the assay plate.
5. End-point luminescence is then measured on the Viewlux (PerkinElmer) imager equipped with a clear emission filter using a 2 sec exposure.
Inglese J, Shamu CE and Guy RK, Reporting data from high throughput screening of small molecule libraries, Nature Chemical Biology, 2007, 3(8): 438-441. doi.org/10.1038/nchembio0807-438.
Potency is read from the fitted curve at half-maximal effect.

| SMILES | Potency |
| --- | --- |
| O=C(Nc1nc(-c2ccccn2)cs1)c1ccc(F)c(S(=O)(=O)N2CCOCC2)c1 | inactive |
| COc1ccc(Nc2c3ccccc3nc3ccccc23)cc1 | inactive |
| CN1CCCC1CCOC(C)(c1ccccc1)c1ccc(Cl)cc1 (stereo not given) | inactive |
| COc1ccc(C(=O)Nn2c(SCC(=O)c3ccccc3)nc3ccccc3c2=O)cc1 | 7.08 µM (active) |
| O=C(NC1=CC(=O)c2ccccc2C1=O)c1ccccc1 | 12.6 µM (active) |
| Cc1cc2oc3ccc(NCCC4CCCN4C)cc3c(=O)c2cc1C (stereo not given) | 6.31 µM (active) |
| NC(=O)c1cccc(-c2ccnc3c2CC(C(=O)Nc2cccc(Oc4ccccc4)c2)O3)c1 (stereo not given) | inactive |
| O=[N+]([O-])c1cc(Cl)c(O)c2ncccc12 | inactive |
| S=C(NCc1cccnc1)Nc1ccc(Oc2ccc(Cl)cc2)cc1 | inactive |
| Cc1cc([N+](=O)[O-])nn1Cc1ccc(C(=O)N/N=C/c2ccc(O)cc2O)cc1 | inactive |
| C(=N\Nc1ccc2nncn2n1)/c1ccccn1 | inactive |
| CCCCOc1ccc(C(=O)NNC(=S)NC(=O)CC)cc1 | inactive |
| Cn1c(=O)c2c(nc(CN3CCN(Cc4ccccc4)CC3)n2Cc2ccc(Cl)cc2)n(C)c1=O | inactive |
| CC(=O)NC(=C(Cl)Cl)S(=O)(=O)c1ccccc1 | inactive |
| Cc1sc2ncnc(NCC(O)c3ccc([N+](=O)[O-])cc3)c2c1C (stereo not given) | inactive |
| COc1cc(/C=N\NC(=O)CC#N)ccc1OC/C=C/c1ccccc1 | inactive |
| CCN1CCN(C(c2ccc(C(F)(F)F)cc2)c2ccc3cccnc3c2O)CC1 (stereo not given) | inactive |
| CC(=O)Nc1cccc(-c2ccnc3c2CC(C)(C(=O)Nc2cccc(Oc4ccccc4)c2)O3)c1 (stereo not given) | inactive |
| Cc1ccccc1C(=O)N/N=C/c1ccc([N+](=O)[O-])s1 | 3.55 µM (active) |
| CCc1sc(C(=O)Nc2nc(-c3ccccn3)cs2)cc1C | 6.31 µM (active) |
| COc1ccccc1NC(=O)CSc1n[nH]c(-c2ccccn2)n1 | inactive |
| Cc1cc(C)nc(N/N=C2/CCCC/C2=C\c2ccccc2)n1 | inactive |
| Cc1ccccc1N=Nc1ccc(O)c2ncccc12 | inactive |
| O=C(Nc1nc(-c2ccccc2)cs1)c1ccccc1NS(=O)(=O)c1ccc(F)cc1 | 28.2 µM (active) |
| CCn1cc(Cl)c(C(=O)N2N=C(c3ccc4ccccc4c3)CC2c2ccccc2O)n1 (stereo not given) | inactive |

| SMILES | Potency |
| --- | --- |
| O=C(COc1nsnc1N1CCOCC1)N/N=C/c1ccccc1O | inactive |
| COc1ccc(Cc2[nH]n3c(=O)cc(C(C)C)nc3c2-c2ccccc2)cc1 | inactive |
| O=C(CNC(=O)c1ccc(F)cc1)N/N=C/c1cc(Br)ccc1OC(=O)/C=C/c1ccco1 | inactive |
| Cc1nc2ccccc2n1/N=C/c1ccc([N+](=O)[O-])o1 | inactive |
| CC(C)CC(N)c1csc(Nc2ccc(C(=O)N(C)Cc3ccccc3)cn2)n1 (stereo not given) | inactive |
| CC1(C)Cc2ccccc2C2=NNC(=O)C2=N1 | inactive |
| CC(C)C1C(=O)N(Cc2cn(CCC3OCCO3)nn2)CCS(=O)(=O)N1Cc1ccc(-c2ccc(Cl)cc2)cc1 (stereo not given) | inactive |
| Cc1cccc(OCC(=O)Nc2ccc3c(c2)nc(CCN2CCN(c4ccccn4)CC2)n3C)c1 | inactive |
| COC(=O)c1cc(NC(=O)c2cc(-c3ccc(C(F)(F)F)cc3)oc2C(F)(F)F)ccc1N1CCOCC1 | inactive |
| O=C(/C=C/c1ccco1)Oc1cc(Br)cc(/C=N/NC(=O)c2ccccc2O)c1 | 12.6 µM (active) |
| Cc1cc2sc3ccc(C#CC4(O)CCCCC4)cc3c(=O)c2cc1C | 0.251 µM (active) |
| CCC1=C(CC2NCCc3ccccc32)CC2c3cc(OC)c(OC)cc3CCN2C1 (stereo not given) | inactive |
| COc1ccc(C(=O)NNC(=S)NC(=O)c2ccccc2)cc1 | inactive |
| COc1cccc(CNc2nc(NCc3ccccc3)nc3ccsc23)c1 | inactive |
| CC(=O)Oc1ccc(N(C(C)=O)S(=O)(=O)c2ccc(Cl)cc2)c2ccccc12 | inactive |
| CC(=O)Oc1ccc(N(C(C)=O)S(=O)(=O)c2ccc(C)cc2C)c2ccccc12 | inactive |
| CC(=O)Nc1cccc(-c2ccnc3c2CC(C)(C(=O)Nc2ccc(Cl)c(C(F)(F)F)c2)O3)c1 (stereo not given) | inactive |
| O=C(CCCOc1ccc(Cl)cc1Cl)N/N=C/c1ccccc1O | inactive |
| COCCCNCCCOc1ccc(Cl)cc1C(C)(C)C | inactive |
| COc1ccc(C(=O)c2sc(Nc3ccccc3)nc2N)cc1OC | inactive |
| CCc1nc2ccc(C(=O)Nc3cccc(NS(C)(=O)=O)c3)cn2c1N(C)CCCc1ccccc1 | inactive |
| CCN1C(=O)/C(=C/c2nc3ccccc3c(=O)n2-c2ccccc2)c2ccccc21 | inactive |
| CC(C)c1ccc(S(=O)(=O)c2cc3cc(Br)ccc3oc2=O)cc1 | inactive |
| COc1ccc(CC(N)c2csc(NC(=O)c3ccccc3OC)n2)cc1 (stereo not given) | inactive |
| Cc1ccc2ccc(C(Nc3ccccn3)c3ccccc3)c(O)c2n1 (stereo not given) | inactive |
